# This is a sample that favours compounds with a hit; in the whole collection about 2.8% have one here.
# MBNL1-CUG inh: qHTS Assay for Inhibitors of MBNL1-poly(CUG) RNA binding | TR-FRET MBNL1-His/biotin-(CUG)12 binding, 665/545 ratio | Potency, µM (highest dose often 57.5 µM), without a hit: at the highest dose activity change, negative = inhibition, usual class: inhibitors | 0.036% of 280,000 active | AID 2675, 2010; active = well fitted inhibition curve with a large enough effect in the signal ratio, with a control signal flat, not every such curve was filed as active; inconclusive = small, poorly fitted or top-dose-only effect, or effect the other way, or a change in a side signal; inactive = no such curve, though single readings can be large or run the other way; the % refers to the signal ratio; note: potency is the fitted concentration of half-maximal effect; % is set by controls: 0 for no effect and ±100 for the full control effect
#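 TR-FRET readout: Ex 340 nm, 665/545 nm emission ratio, normalized to buffer-only (basal) and MBNL1-(CUG)12 controls. Complex of MBNL1-His with Biotin-(CUG)12, compounds 92 nM–58 uM, incubated 60 min at room temperature.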
# PTHR1 ag: qHTS for PTHR1 Agonists: Primary Screen; Parathyroid hormone/parathyroid hormone-related peptide receptor (Homo sapiens), Q03431; HEK293 GP2 PTHR1 cells, GloSensor cAMP luminescence, 1 h; Potency, µM (highest dose often 115 µM), for the others: top-dose activation, actives largely listed as activators; 0.075% of 410,000 active; AID 743266, 2014; note: potency is the fitted concentration of half-maximal effect; nearly all actives have a fitted effect of over 55% in size
#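 HEK-293-derived GP2 cells expressing PTHR1 and a GloSensor cAMP reporter, 3,000/well, plated overnight, given luciferin plus IBMX (each 0.5 mM as added) for 1 h at 37 °C, then compound for 1 h at 37 °C. Luminescence was read after 15 min at room temperature.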
# CBFb-RUNX1 inh: qHTS Assay for Compounds Blocking the Interaction Between CBF-beta and RUNX1 for the Treatment of Acute Myeloid Leukemia; Runt-related transcription factor 1 (Homo sapiens) + Core-binding factor subunit beta …; AlphaScreen CBFb-His/RUNX1-biotin binding, biochemical; Potency, µM (top dose mostly 59.8 µM), inactives show at the highest dose activity, negative = inhibition, most hits filed as inhibitors; 230,000 tested, under 10 active; note: % of control where 0% means no effect
# Target sequence (Q01196 whole entry, looked up): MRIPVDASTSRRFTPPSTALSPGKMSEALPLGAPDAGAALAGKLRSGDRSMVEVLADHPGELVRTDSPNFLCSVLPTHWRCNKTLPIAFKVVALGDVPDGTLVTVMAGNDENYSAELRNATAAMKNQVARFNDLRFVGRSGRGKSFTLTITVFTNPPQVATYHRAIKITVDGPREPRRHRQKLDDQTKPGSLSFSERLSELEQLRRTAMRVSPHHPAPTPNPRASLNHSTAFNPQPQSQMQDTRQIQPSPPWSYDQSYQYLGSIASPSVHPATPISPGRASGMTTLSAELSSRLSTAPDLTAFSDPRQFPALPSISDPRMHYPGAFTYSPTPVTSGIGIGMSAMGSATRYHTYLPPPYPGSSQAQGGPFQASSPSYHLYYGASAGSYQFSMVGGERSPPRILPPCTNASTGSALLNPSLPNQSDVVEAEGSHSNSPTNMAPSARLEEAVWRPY
# Target sequence (Q13951 whole entry, looked up): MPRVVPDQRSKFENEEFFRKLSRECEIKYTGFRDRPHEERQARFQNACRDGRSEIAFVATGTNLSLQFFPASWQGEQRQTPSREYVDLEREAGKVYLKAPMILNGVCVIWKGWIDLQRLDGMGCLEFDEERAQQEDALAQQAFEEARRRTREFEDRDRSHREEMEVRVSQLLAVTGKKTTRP
#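 Read-out: AlphaScreen. Format: His-CBF-beta with biotinylated RUNX1 (30 nM each) preincubated 20 min, compound 15 min, Ni-chelate plus streptavidin beads 90 min; room temperature throughout.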
# Integrin act MD: qHTS for Activators of Integrin-Mediated Alleviation for Muscular Dystrophy | alpha7betagal myoblasts, beta-gal FDG fluorescence, 48 h | Potency, µM (series often up to 38.3 µM), for the others: at the top dose activation, most hits filed as activators | AID 624291, 2012 | 0.064% of 350,000 active;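 note: potency is the fitted concentration of half-maximal effect; 100% = response of the positive control SU9516; nearly all actives have a fitted effect of over 60% in size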
#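 Alpha7betagal+/- myoblasts (passage 13) were plated 16-24 hr, then exposed to compounds (1:260 dilution of DMSO stock) for 48 hours at 37C. After MPER lysis, β-galactosidase reporter activity was read as FDG fluorescence (ex 480/em 540) after 30 minutes.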
# DRD3 antagonist: qHTS of D3 Dopamine Receptor Antagonist: qHTS; D(3) dopamine receptor (Homo sapiens), P35462; D3R cells, DiscoveRx beta-arrestin luminescence, antagonist mode; stronger effect = lower value; max response, negative = inhibition, %; 2.5% of 360,000 active; AID 652054, 2013; in the data active = max response below about -50%; inconclusive = no clear call, values can overlap the other calls; note: % is set by controls: 0 for no effect and ±100 for the full control effect
#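 Cells expressing the human receptor were seeded at 1500 cells/well, incubated overnight at 37 degrees C in 5% CO2, then exposed to library compounds with dopamine controls for 90 minutes at 37 degrees C before luminescent detection.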
# D3 ag: qHTS of D3 Dopamine Receptor Agonist: qHTS | D(3) dopamine receptor (Homo sapiens), P35462 | D3R DiscoveRx beta-arrestin cells, luminescence, 90 min | max activation, % | 0.58% of 410,000 active | AID 652048, 2013; in the data active = max activation above about 30%; note: 0% is about no effect
#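 Agonist mode: compounds and dopamine controls were applied to plated cells for 90 min at 37 degrees C after an overnight attachment at 1500 cells/well. Luminescent read-out followed 30 - 60 minutes at room temperature with DiscoveRx detection reagent.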
# The depositor's hits bear a star; i = inactive; ? = inconclusive; . = no result given; ! = not confirmed by another sample; [ ] = dose if it differs, or a comment. Unless noted, calls come from the whole dose curve; as a rule, active = well fitted curve in the direction sought with a large enough effect; inconclusive = small, poorly fitted or top-dose-only effect, or another doubt; inactive = no such curve, though single readings can be large; an effect the other way counts as inactive or inconclusive.
SMILES,MBNL1-CUG inh,PTHR1 ag,CBFb-RUNX1 inh,Integrin act MD,DRD3 antagonist,D3 ag
COc1ccc(S(=O)(=O)N(C)c2ccc(C(=O)N3CCC(C(N)=O)CC3)cc2)cc1OC,-4%,i,12%,1%,2,4
COc1ccc(Cl)cc1N1C(=O)C2CCCN2C1c1sccc1C (stereo not drawn),-14%,-6%[57.5 µM],11%,-7%,-63*,-2
O=C(C[C@H]1CC[C@H]2[C@@H](COC[C@@H](O)CN2S(=O)(=O)c2ccccc2)O1)N[C@@H]1CCN(Cc2ccccc2)C1,.,i,.,.,-71*,-13
O=C(Cc1cccs1)N[C@@H]1C(=O)N2C(C(=O)[O-])=C(C[n+]3ccccc3)CS[C@H]12,.,.,.,.,.,7
CCOc1cc(C(=O)OCC(=O)c2c(N)n(C)c(=O)n(C)c2=O)cc(OCC)c1OCC,0%,19%[57.5 µM],0%,12%,10,33*
CC(=O)Nc1cc[n+](C(C)C(=O)c2ccc(Cl)cc2)cc1 (stereo not drawn),1%,i,6%,-45%,-87*,-19
COC(=O)N/N=C/c1cc(Br)ccc1O,-8%,i,5%,0%,8,16
CCc1ccccc1NC(=O)c1cn(C)c(=O)c2ccccc12,.,i,.,.,.,-1
Cc1nn(C)c(C(=O)N2CCOCC2)c1Cl,-15%,i,-5%,11%,0,2
Cc1oc2c(c(=O)c1C)C(=O)CC(c1ccccc1)C2 (stereo not drawn),-2%,i,3%,11%,9,4
Cc1cn([C@H]2C[C@H](O)[C@@H](CCC(=O)NC(c3ccccc3)c3ccccc3)O2)c(=O)[nH]c1=O,.,i,.,0%,26,7
Cc1cn([C@H]2C[C@H](O)[C@@H](CNCc3ccc(-c4cc(Cl)ccc4C(F)(F)F)o3)O2)c(=O)[nH]c1=O,.,i,.,16%,-75*,-17
CCCCC(c1nnnn1C1CCCC1)N1CCN(C2CCCCC2)CC1 (stereo not drawn),-3%,-28%[57.5 µM],11%,-3%,-60*,-23
Cc1sc2c(c1C)c(=O)n(-c1ccc(Cl)cc1)c(=O)n2Cc1cc(=O)n2ccccc2n1,.,i,6%,31%,-55*,3
CCN(CC)CCCOc1ccc(C)cc1Br,0%,i,-4%,-25%,-75*,1
Cc1cc(C(=O)Nc2ccccn2)no1,0%,i,8%,20%,15,33*
COc1ccc(C(CNC(=O)COc2cccc(C)c2)N2CCCC2)cc1 (stereo not drawn),.,i,.,-17%,-76*,-3
O=C(Nc1ccc(N2CCOCC2)c(Cl)c1)c1ccccc1Cl,3%,7%,5%,-1%,-53*,1
O=C(Nc1cccc(C(F)(F)F)c1)c1cc(S(=O)(=O)N2CCCC2)c[nH]1,.,i,.,.,.,3
CCN(C1CCCCC1)S(=O)(=O)c1ccc(S(=O)(=O)N2CCN(CCC#N)CC2)cc1,4%,-37%,16%,-14%,-53*,-3
CCc1cccc(NC(=O)CCCN2C(=O)NC(C)(C)C2=O)c1,.,i,.,1%,-8,-1
CCOC(=O)CN1C(=O)C(=O)N(Cc2ccccc2F)C1=O,-12%,i,.,19%,-7,4
COc1cccc2sc3ccc(C#CC4(N)CCCCC4)cc3c(=O)c12,20%,-17%,.,-35%,26,0
O=C(Nc1ccc(Cl)cc1)C(Cl)C(=O)c1ccccc1 (stereo not drawn),2%,i,.,-3%,-52*,-29
COc1ccccc1OCC(O)CO (stereo not drawn),-6%,-11%,-8%,.,5,83*!
SMILES,MBNL1-CUG inh,PTHR1 ag,CBFb-RUNX1 inh,Integrin act MD,DRD3 antagonist,D3 ag
CCOC(=O)C1CCCN(CCC(=O)Nc2ccc3c(c2)CCC3)C1 (stereo not drawn),-1%,-14%,3%,-17%,-56*,-35
CCN(CCCNC(=O)c1cc2c(-c3cccc(OC)c3)nn(C)c2s1)Cc1ccccc1,-17%,-21%,.,-52%,-54*,-20
COc1cc(/C=C/C(=O)OC2CC3CCC2(C)C3(C)C)ccc1O (stereo not drawn),1%,-10%,13%,-38%,-50*,-2
CC(=O)c1ccc(N(C(=O)CNC(=O)c2ccco2)C(C(=O)NC2CCCC2)c2ccc(C)o2)cc1 (stereo not drawn),2%,-13%,.,10µM*,2,-25
Cc1cccc(-n2ccnc2CN2CCC(CO)(Cc3ccccc3)CC2)c1,2%,i,0%,0%,2,-9
CCc1ccccc1NC(=O)Cn1ccn(-c2cc(C)cc(C)c2)c(=O)c1=O,.,13%,.,.,.,0
O=C(c1ccc(-c2ccccc2)cc1)C1CCCN(Cc2ccncc2)C1 (stereo not drawn),-8%,-28%,1%,-1%,-8,-9
CCOc1ccc(NC(=O)CN(C)C(=O)c2ccc(N3CCCCC3)c([N+](=O)[O-])c2)cc1OCC,.,-42%,.,6%,8,0
CC(CC(=O)Nc1ccc2c(c1)c(=O)n(C)n2-c1cccs1)c1ccccc1 (stereo not drawn),.,i,.,.,-53*,-16
COc1cccc(OC)c1OCCN1CCCC1,-3%,-18%,.,22%,-5,-1
COc1ccc(-c2nnc(-c3ccccc3)o2)cc1OC,-6%,-17%,.,12%,-8,-1
O=S1(=O)c2ccccc2OC(COCc2ccccc2)CN1Cc1ccccc1 (stereo not drawn),.,-14%,.,10%,6,-11
CC(C)Nc1nc(Cl)nc(N(C#N)CN2C(=O)c3ccccc3C2=O)n1,20%,-61%,3%,?,?,-3
Cc1ccc(C)c(C(=O)Cn2ncc(Cl)c(Cl)c2=O)c1,64%,-9%,6%,-45%,-28,-9
COc1ccc(CN2CCN(S(=O)(=O)c3ccccc3)CC2)c(OC)c1,-6%,-1%[57.5 µM],2%,-22%,-70*,-19
Cc1cc(C)cc(OC(=O)CS(=O)c2ccc(C(F)(F)F)cc2[N+](=O)[O-])c1 (stereo not drawn),?,-24%,-3%,-46%,-73*,-9
OCCCNCc1ccc(N(c2ccccc2)c2ccccc2)cc1,4%,i,.,-65%,-66*,-21

# Screening data (PubChem)
